# PP1 counter: counter-screen for PP5 inhibitors: inhibitors of human PP1-alpha; purified PP1alpha, OMFP fluorescence; inhibition, % at 6.7 µM; 0.9% of 320,000 active; AID 2235;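 active means inhibition above the mean inhibition of all tested compounds plus 3 SD, computed separately for each screening campaign, cut at about 15% in these data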
# PP5 primary: inhibitors of human protein phosphatase 5 (PP5) | P53041 | purified PP5c, OMFP substrate fluorescence | inhibition, % at 6.7 µM | 0.18% of 320,000 active | AID 1987;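 active means inhibition above the campaign's mean inhibition across all tested compounds plus 3 SD, cut at about 9.5% in these data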;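 further: 0% = DMSO only and 100% = 100 µM cantharidin control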
# Target sequence (P53041 whole entry, looked up): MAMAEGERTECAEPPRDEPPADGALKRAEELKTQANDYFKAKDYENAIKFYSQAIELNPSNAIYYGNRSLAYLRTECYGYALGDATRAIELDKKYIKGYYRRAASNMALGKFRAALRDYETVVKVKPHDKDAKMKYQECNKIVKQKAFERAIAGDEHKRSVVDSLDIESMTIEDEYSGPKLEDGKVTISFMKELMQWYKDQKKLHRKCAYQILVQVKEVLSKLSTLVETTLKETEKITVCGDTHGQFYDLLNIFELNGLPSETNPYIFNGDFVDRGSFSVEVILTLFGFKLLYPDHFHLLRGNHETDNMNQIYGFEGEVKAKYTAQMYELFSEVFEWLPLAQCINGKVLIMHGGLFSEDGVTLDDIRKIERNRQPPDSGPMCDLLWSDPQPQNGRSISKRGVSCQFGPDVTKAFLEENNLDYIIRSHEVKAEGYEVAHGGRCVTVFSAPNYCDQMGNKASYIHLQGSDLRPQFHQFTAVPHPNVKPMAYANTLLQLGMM
# ALR inh: blocks human ALR sulfhydryl oxidase activity; P55789; purified ALR, DTT oxidation, H2O2 HRP-luminol luminescence; inhibition, % (test concentration not listed); 3.8% of 290,000 active; AID 485317;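 active means mean replicate inhibition above about 79%, with every replicate also reaching it, limit read from the data; inconclusive means only one of the two criteria met; inactive means mean below limit and not every replicate reaching it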
# Calb FLC: C. albicans growth modulation with fluconazole; C. albicans CaCi-2 (fluconazole-resistant clinical isolate) + fluconazole, Alamar Blue growth, 48 h; growth inhibition, % (concentration not given with the values); 0.57% of 300,000 active; AID 1979;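 active means growth inhibition above about 58% in most replicates, limit read from the data, passing the limit was not always enough; inconclusive means exactly half the replicates above a set limit; inactive means most replicates below a set limit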;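 further: all wells also contain fluconazole at 8 µg/ml as a sub-toxic cotreatment; 0% = median of DMSO wells and 100% = median of geldanamycin control wells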
# CSC inhib: cancer stem cell inhibition; AID 2717; inhibition, % at 7.5 µM; 1.1% of 300,000 active; cancer stem cell-like cells viability, luminescence; in the data active means inhibition above about 75%; inconclusive means no clear call, values can overlap the other calls; tested in HMLE shEcad cells
# * hit, by the source's call; ? = inconclusive; nt = no result given. In the library only some 5.4% were active in any assay of this set; here they are far more common.
SMILES,PP1 counter,PP5 primary,ALR inh,Calb FLC,CSC inhib
COc1ccccc1N1CCN(C2CCCN(Cc3cccc(O)c3)C2)CC1 (centres undefined),-3,-3,28,-4,-11
Cc1cc(C(=O)CN2C(=O)C(=O)N(Cc3ccco3)C2=O)c(C)n1CCc1ccc(F)cc1,17*,5,-1,nt,57
CCCCc1c(O)nc(SC2CC(=O)N(c3ccc(C(=O)OCC)cc3)C2=O)[nH]c1=O (centres undefined),0,2,1,5,-8
N#Cc1c(-c2ccccc2)cc(-c2ccccc2)nc1SCCC(=O)O,6,1,nt,54,75*
Cc1ccc(C(=O)c2coc3ccc(O)c(Cl)c23)cc1,-1,2,98*,21,9
CC1Cc2nc(SCC(=O)Nc3ccc(F)cc3)n(C)c(=O)c2S1 (centres undefined),-1,4,98*,4,-4
O=C(CSC1=NS(=O)(=O)c2cc(F)ccc2N1)Nc1cccc(F)c1,1,2,97*,18,2
CCOc1ccccc1NC(=O)C(NCCN(C)C)c1ccccc1 (centres undefined),3,-2,nt,0,-22
COc1ccc(-n2c(-c3ccc(Cl)cc3)c[n+]3c2CCCCC3)cc1,-5,-1,-10,8,20
CCc1cc2c(=O)n(Cc3ccco3)c(SCc3c(C)noc3C)nc2s1,6,1,99*,36,59
Cc1cc(C(=O)CN2C(=O)NC3(CCCCC3)C2=O)c(C)n1-c1ccc2c(c1)OCO2,-1,-1,-9,-1,nt
Cc1cccc(-c2nc(CS(=O)CC(=O)NCC3CCCO3)c(C)o2)c1 (centres undefined),-6,0,nt,-7,-9
COc1cc(/C=N/NC(=O)c2ccccc2)ccc1O,-1,-1,100*,-1,13
NC(=O)c1nnn(-c2ccc([N+](=O)[O-])cc2)c1-c1ccccc1,-5,-2,-2,-5,0
CCn1c(=O)n(CC)c2cc(N3CCCC3)c(NC(=O)c3c(F)cccc3F)cc21,-3,0,99*,15,-14
Cc1ccc(S(=O)(=O)Nc2ccc(O)c3cccnc23)cc1,2,0,95*,41,21
Cc1nnc(N2C(=O)C(O)=C(C(=O)c3ccco3)C2c2cccc([N+](=O)[O-])c2)s1 (centres undefined),-1,-2,nt,38,6
Nc1nnc(SCC(=O)c2ccc([N+](=O)[O-])cc2)s1,1,-1,98*,-3,9
COc1ccc(Nc2c(-c3ccc(OC)cc3)nc3cnccn23)cc1,-4,2,98*,20,-2
Cc1ccc(Nc2ccccc2)cc1,-4,2,7,5,-8
CN(C)CCNC(=O)C(=O)NCC1OCCN1S(=O)(=O)c1ccc([N+](=O)[O-])cc1 (centres undefined),-5,-1,-20,0,16
CCCCNc1c(-c2ccc(-c3cccc(Cl)c3)cc2)nc2ccc(Cl)cn12,nt,nt,-6,nt,38
CCN(CC(=O)NCc1cccs1)C(=O)/C=C/c1cccc(Br)c1,-3,-2,16,2,-8
O=C1c2ccccc2C(=O)N1CC(=O)N1c2ccccc2CCc2ccccc21,3,0,-1,4,-1
COc1cccc(-c2sc3ccccc3c2-c2ccc(OCCN3CCCC3)cc2)c1,nt,nt,-7,nt,104*
SMILES,PP1 counter,PP5 primary,ALR inh,Calb FLC,CSC inhib
CC1CCN(c2ccc(C(F)(F)F)cc2N)CC1,-3,-2,98*,-17,-9
O=C(NCc1ccc2c(c1)OCO2)c1c(O)c2cccc3c2n(c1=O)CCC3,0,3,-7,-21,6
CC(C)CN(C(=O)c1ccc([N+](=O)[O-])s1)c1c(N)n(Cc2ccccc2)c(=O)[nH]c1=O,-1,0,-19,nt,-1
CC(C)c1nnc(NC(=O)COc2ccc3c(c2)OCO3)s1,-1,1,-15,7,31
COC(=O)/C=C1\N/C(=N\c2nc(C)cc(C)n2)N(c2ccccc2)C1=O,-3,3,97*,-1,-8
CCCOc1cccc(-c2nnc(NC(=O)c3ccco3)s2)c1,4,3,0,88*,3
COCCCNS(=O)(=O)c1ccc(SC)cc1,1,0,-8,-12,-8
COc1ccc(C(=O)COC(=O)/C=C/c2ccccc2[N+](=O)[O-])cc1,nt,nt,nt,nt,5
Cc1sc2nc(CSc3ccc([N+](=O)[O-])cc3)[nH]c(=O)c2c1C,7,4,99*,2,-6
CC(=O)Nc1ccc(S(=O)(=O)Nc2nc3ccccc3nc2Nc2ccccc2)cc1,2,4,nt,15,10
O=C(Nc1ccc(N2CCCCC2)cc1)c1cncc(Br)c1,-5,3,-8,3,-17
CC(C)Cn1c(N)c(C=O)c(=O)n(C)c1=O,-2,-2,100*,49,-1
CCOc1ccc(-c2nc(CSc3nnc(C)s3)cs2)cc1OC,-4,3,nt,-2,9
N/C(Cc1ccccc1)=N\OC(=O)c1cccc2ccccc12,0,4,-4,104*,2
O=C1CSC(c2ccc3c(c2)OCO3)N1c1ccc(Oc2ccccc2)cc1 (centres undefined),9,4,nt,3,2
O=C1CC[C@@H](O)CCN1CC[C@H](Sc1ccccc1)c1ccccc1,-4,1,31,3,-8
COc1cc(=O)n2c(-c3ccccc3)csc2n1,1,0,0,7,-3
O=C1SC(SCc2ccccc2)=N/C1=C\c1ccc(C(=O)O)cc1,-7,-1,36,4,-1
O=C(N/N=C/c1cccc([N+](=O)[O-])c1)c1cccc2cc[nH]c12,-2,1,-2,28,2
CCOc1ccc(NC(=O)CSc2nnc(C)n2Cc2ccccc2)cc1,16*,-4,-2,-3,7
CC1CCCCN1CC(=O)Nc1ccc(N2CCCCCC2)cc1 (centres undefined),7,-2,99*,-5,39
CCn1cc(/C=N\NC(=O)c2ccc(F)cc2)cn1,-3,0,98*,-28,-1
CN1CCc2c(sc3nc(SCC(=O)N4CCOCC4)n(-c4ccc(Cl)cc4)c(=O)c23)C1,3,-3,98*,?,-4
Nc1cc(=O)[nH]c(SCc2cccc3ccccc23)n1,-4,3,99*,6,-17
O=C(CCl)Nc1ccc(N=Nc2ccccc2)cc1,nt,nt,nt,-34,nt
SMILES,PP1 counter,PP5 primary,ALR inh,Calb FLC,CSC inhib
COc1ccccc1NC(=S)NC(=O)Cc1ccccc1,2,3,-2,0,-12
CCc1ccccc1NC(=O)c1cccc(NC(=O)/C=C/c2ccco2)c1,1,3,-3,-3,-2
NCCCCNCCCN,3,-2,nt,nt,-3
CCCCCCSc1cc(-c2nc3cnccn3c2NCCCC)ccc1OC,nt,nt,8,nt,105*
CCN(CC)c1ccc2cc(NC(=O)CCC(=O)O)c(=O)oc2c1,-3,0,99*,34,nt
COC(=O)c1ccc(C2C(C#N)=C(N)Oc3cc(N)ccc32)cc1 (centres undefined),2,3,97*,-11,1
CC(C)(C)c1ccc(C(=O)NC(=S)Nc2nc3c(s2)CCCC3)cc1,-4,1,-3,-8,80*
